The source made the active and inactive calls. How the source made its calls: active means hit-call score of the fitted dose curve at least 0.9, where 1 is the maximum; inactive means score below 0.9.
What was measured:
[1] = CEETOX_H295R_DOC: CeeTox H295R High-throughput Steroidogenesis Assay for DOC (AID 2283439); conditions: actives raise or lower the signal
How it was run: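 H295R adrenal cells prestimulated 48 h with 10 uM forskolin, then exposed 48 h to test chemical (0.1% DMSO final). Medium 11-deoxycorticosterone extracted with MTBE, quantified by HPLC-MS/MS; bidirectional fit versus DMSO baseline; MTT viability in same wells.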

[2] = read-out: Tumor necrosis factor receptor superfamily member 6 (Homo sapiens) (UniProt P25445); assay: LTEA_HepaRG_FAS: Life Technologies and Expression Analysis (LTEA) Assay for Fas cell surface death receptor (FAS) using HepaRG (AID 2283447); conditions: mRNA level, 48 h; actives raise or lower the signal
How it was run: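 Differentiated HepaRG cells in serum-free induction medium were exposed 48 h to 8 half-log concentrations up to 100 uM in 0.5% DMSO, in duplicate. FAS mRNA was measured by qRT-PCR normalised to ACTB, GAPDH and POLR2A; bidirectional fit versus DMSO.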

[3] = read-out: Fatty acid synthase (Homo sapiens) (UniProt P49327); assay: LTEA_HepaRG_FASN: Life Technologies and Expression Analysis (LTEA) Assay for Fatty Acid Synthase (FASN) using HepaRG (AID 2283448); conditions: mRNA level, 48 h; actives raise or lower the signal
How it was run: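 Differentiated human HepaRG cells were exposed for 48 h in serum-free induction medium to eight half-log concentrations up to 100 uM in 0.5% DMSO, in duplicate. FASN mRNA was quantified by TaqMan qRT-PCR, normalized to ACTB/GAPDH/POLR2A, and fitted bidirectionally against DMSO.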

[4] = read-out: Cyclin D2 (CCND2), CCND2 (gene 894); assay: LTEA_HepaRG_CCND2: Life Technologies and Expression Analysis (LTEA) Assay for Cyclin D2 (CCND2) using HepaRG (AID 2283449); conditions: mRNA level, 48 h; actives raise or lower the signal;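 further: CCND2 transcript measured by TaqMan qRT-PCR and normalised to three housekeeping genes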
How it was run: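 Chemicals in 0.5% DMSO, eight half-log concentrations from 100 uM top, were applied in duplicate for 48 h to human HepaRG cells in serum-free induction medium. CCND2 mRNA by TaqMan qRT-PCR, normalised to ACTB/GAPDH/POLR2A; bidirectional fit versus DMSO.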

[5] = read-out: Cyclin Dependent Kinase Inhibitor 1A (CDKN1A), CDKN1A (gene 1026); assay: LTEA_HepaRG_CDKN1A: Life Technologies and Expression Analysis (LTEA) Assay for Cyclin Dependent Kinase Inhibitor 1A (CDKN1A) using HepaRG (AID 2283450); conditions: mRNA level, 48 h; actives raise or lower the signal
How it was run: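 Gain or loss of CDKN1A transcript is scored by bidirectional fitting against 0.5% DMSO vehicle. Human HepaRG cultures receive chemicals for 48 h across an 8-point series peaking at 100 uM; expression comes from qRT-PCR.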

[6] = read-out: Cyclin D1 (CCND1), CCND1 (gene 595); assay: LTEA_HepaRG_CCND1: Life Technologies and Expression Analysis (LTEA) Assay for Cyclin D1 (CCND1) using HepaRG (AID 2283451); conditions: mRNA level, 48 h; actives raise or lower the signal;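 on AC50: TaqMan qRT-PCR transcript level normalised to ACTB GAPDH and POLR2A housekeeping genes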
How it was run: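 Expression change is measured by qRT-PCR in HepaRG cells after 48 h treatment across eight concentrations topping at 100 uM, with duplicate wells and DMSO (0.5%) serving as baseline for bidirectional fitting.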

[7] = read-out: catalase (CAT), CAT (gene 847); assay: LTEA_HepaRG_CAT: Life Technologies and Expression Analysis (LTEA) Assay for catalase (CAT) using HepaRG (AID 2283452); conditions: mRNA level, 48 h; actives raise or lower the signal;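 on AC50: TaqMan qRT-PCR signal normalized to ACTB GAPDH and POLR2A housekeeping genes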
How it was run: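 HepaRG cells in serum-free induction medium, 0.5% DMSO vehicle, exposed 48 h in duplicate over 8 half-log concentrations from 100 uM. CAT mRNA measured by qRT-PCR, normalized to ACTB, GAPDH, POLR2A; bidirectional fit versus DMSO.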

[8] = CEETOX_H295R_ESTRADIOL: CeeTox H295R High-throughput Steroidogenesis Assay for Estradiol (AID 2283440); conditions: actives raise or lower the signal;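 further: estradiol secreted into medium quantified by LC-MS/MS after dansyl derivatisation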
How it was run: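 Readout is estradiol in conditioned medium, quantified by reverse-phase HPLC-MS/MS against a 7-point standard curve. Cells: H295R, forskolin-stimulated, then dosed 48 h in 0.1% DMSO; activity fitted in both directions relative to DMSO.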

[9] = CEETOX_H295R_ESTRONE: CeeTox H295R High-throughput Steroidogenesis Assay for Estrone (AID 2283441); conditions: actives raise or lower the signal;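 further: estrone secreted into medium measured by LC-MS/MS after dansyl derivatization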
How it was run: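 H295R cells; 48 h forskolin (10 uM) prestimulation; 48 h compound exposure, 0.1% DMSO final. Medium estrone: MTBE extraction, dansyl derivatization, HPLC-MS/MS. Bidirectional fit vs DMSO.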

[10] = CEETOX_H295R_PROG: CeeTox H295R High-throughput Steroidogenesis Assay for Progesterone (PROG) (AID 2283442); conditions: actives raise or lower the signal;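 on AC50: human H295R adrenal cells primed with 10 µM forskolin before dosing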
How it was run: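 Measured analyte is progesterone secreted by H295R cells at 48 h of chemical treatment, following 10 uM forskolin priming. Quantitation used HPLC-MS/MS against a 7-point standard curve; cytotoxicity was checked by MTT absorbance.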

Measured: AC50

Chain of Fatty acid synthase (Homo sapiens) (P49327 whole entry, looked up): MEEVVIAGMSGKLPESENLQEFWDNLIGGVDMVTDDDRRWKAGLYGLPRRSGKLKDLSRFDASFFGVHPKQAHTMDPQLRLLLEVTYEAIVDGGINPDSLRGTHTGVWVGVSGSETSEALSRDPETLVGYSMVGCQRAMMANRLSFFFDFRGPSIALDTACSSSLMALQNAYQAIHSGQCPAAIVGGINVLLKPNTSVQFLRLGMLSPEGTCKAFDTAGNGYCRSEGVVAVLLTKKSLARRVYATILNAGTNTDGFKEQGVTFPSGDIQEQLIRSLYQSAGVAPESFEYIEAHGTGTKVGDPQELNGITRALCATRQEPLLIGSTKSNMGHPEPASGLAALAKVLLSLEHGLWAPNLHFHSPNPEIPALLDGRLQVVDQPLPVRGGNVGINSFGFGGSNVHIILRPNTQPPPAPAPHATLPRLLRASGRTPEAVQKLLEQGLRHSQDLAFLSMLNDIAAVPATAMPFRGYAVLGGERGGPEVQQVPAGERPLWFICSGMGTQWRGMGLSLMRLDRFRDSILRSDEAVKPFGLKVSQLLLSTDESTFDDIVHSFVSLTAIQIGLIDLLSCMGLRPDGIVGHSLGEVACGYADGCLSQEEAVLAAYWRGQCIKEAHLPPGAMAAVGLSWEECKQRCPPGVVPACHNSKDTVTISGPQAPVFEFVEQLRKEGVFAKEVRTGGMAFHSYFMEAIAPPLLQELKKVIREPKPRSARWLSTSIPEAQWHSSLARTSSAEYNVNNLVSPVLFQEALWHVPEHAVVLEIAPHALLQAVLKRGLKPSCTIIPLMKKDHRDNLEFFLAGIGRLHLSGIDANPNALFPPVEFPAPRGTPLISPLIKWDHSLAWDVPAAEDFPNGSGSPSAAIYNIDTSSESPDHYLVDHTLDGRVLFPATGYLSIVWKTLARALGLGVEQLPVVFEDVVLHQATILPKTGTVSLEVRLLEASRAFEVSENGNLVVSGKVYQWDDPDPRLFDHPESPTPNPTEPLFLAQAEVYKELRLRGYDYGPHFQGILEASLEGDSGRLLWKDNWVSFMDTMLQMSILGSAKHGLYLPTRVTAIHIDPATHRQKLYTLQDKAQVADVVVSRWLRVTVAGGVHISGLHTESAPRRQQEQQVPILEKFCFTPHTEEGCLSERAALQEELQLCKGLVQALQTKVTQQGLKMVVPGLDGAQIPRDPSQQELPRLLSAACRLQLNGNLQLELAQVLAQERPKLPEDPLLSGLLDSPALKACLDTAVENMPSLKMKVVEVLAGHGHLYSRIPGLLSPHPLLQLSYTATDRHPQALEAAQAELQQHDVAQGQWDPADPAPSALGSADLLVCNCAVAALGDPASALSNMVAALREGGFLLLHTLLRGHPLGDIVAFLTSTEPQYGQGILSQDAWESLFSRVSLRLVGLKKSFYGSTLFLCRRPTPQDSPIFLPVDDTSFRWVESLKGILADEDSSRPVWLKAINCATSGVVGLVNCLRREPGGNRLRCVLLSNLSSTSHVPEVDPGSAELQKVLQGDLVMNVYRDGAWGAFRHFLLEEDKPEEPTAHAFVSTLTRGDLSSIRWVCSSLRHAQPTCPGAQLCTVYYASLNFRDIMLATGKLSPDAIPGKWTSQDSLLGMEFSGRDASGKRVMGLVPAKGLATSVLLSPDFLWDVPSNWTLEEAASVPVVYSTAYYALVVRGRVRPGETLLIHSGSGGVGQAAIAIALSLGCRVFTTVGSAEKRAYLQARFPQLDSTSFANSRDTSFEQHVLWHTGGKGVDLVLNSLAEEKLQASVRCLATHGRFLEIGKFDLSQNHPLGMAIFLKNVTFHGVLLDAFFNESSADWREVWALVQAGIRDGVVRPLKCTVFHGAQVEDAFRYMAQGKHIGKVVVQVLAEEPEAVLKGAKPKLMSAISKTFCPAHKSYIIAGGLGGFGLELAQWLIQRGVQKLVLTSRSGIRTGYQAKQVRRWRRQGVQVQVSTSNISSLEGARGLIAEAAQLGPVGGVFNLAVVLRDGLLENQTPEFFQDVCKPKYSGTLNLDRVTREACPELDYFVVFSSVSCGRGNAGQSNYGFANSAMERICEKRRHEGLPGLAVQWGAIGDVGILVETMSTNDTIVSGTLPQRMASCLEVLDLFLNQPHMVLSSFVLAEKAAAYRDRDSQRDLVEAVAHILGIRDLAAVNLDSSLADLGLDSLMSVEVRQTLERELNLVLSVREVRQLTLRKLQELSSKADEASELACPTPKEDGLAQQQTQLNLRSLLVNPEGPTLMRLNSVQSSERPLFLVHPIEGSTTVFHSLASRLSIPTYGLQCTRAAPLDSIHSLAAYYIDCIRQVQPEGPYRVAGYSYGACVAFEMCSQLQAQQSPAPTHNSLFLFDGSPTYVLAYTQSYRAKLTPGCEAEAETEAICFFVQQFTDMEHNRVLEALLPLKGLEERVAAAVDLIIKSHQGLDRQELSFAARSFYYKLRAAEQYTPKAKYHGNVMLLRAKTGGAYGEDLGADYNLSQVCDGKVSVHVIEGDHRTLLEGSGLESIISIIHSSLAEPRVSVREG

CC(COCC(C)OC(=O)c1ccccc1)OC(=O)c1ccccc1 (configuration not stated)
not listed: [8] | [9] | [10]
inactive: all other assays above

Oc1ccc(O)cc1
active: [1] 2.16 µM | [10] 3.17 µM
inactive: all other assays above

CC(=O)[C@@]1(O)CC[C@H]2[C@@H]3CCC4=CC(=O)CC[C@]4(C)[C@H]3CC[C@@]21C
active: [1] 14.9 µM | [10] 42.6 µM | [3] 50 µM
not listed: [8] | [9]
inactive: all other assays above

Cc1cc(Cc2ccc(N)c(C)c2)ccc1N
active: [1] 13.2 µM | [10] 18.9 µM
not listed: [8] | [9]
inactive: all other assays above

O=C1c2c(O)cccc2Cc2cccc(O)c21
not listed: [8] | [9]
inactive: all other assays above

Oc1ccccc1O
not listed: [8] | [9]
inactive: all other assays above

O=C(N[C@@H](c1ccccc1)[C@@H]1CCCCN1)c1cccc(C(F)(F)F)c1Cl
inactive: [2] | [4] | [5]
active: [3] 85 µM | [6] 16.6 µM | [7] 56.7 µM

COc1ccc(C(=O)Nc2nc3ccccc3c(NCc3ccccc3)c2C#N)cc1
active: [1] 3.01 µM | [10] 1.49 µM | [3] 10.3 µM | [5] 26.3 µM | [6] 16.8 µM | [7] 18.7 µM
inactive: [8] | [9] | [2] | [4]

O=C(Oc1ccccc1)c1cccc(C(=O)Oc2ccccc2)c1
not listed: [8] | [9]
inactive: all other assays above

CCN(CC)CCOc1ccc(C(=C(Cl)c2ccccc2)c2ccccc2)cc1
active: [1] 0.0456 µM | [10] 0.0347 µM | [7] 42 µM
not listed: [8] | [9]
inactive: all other assays above

O=C1CCCCC1
inactive: [2] | [3] | [4] | [5] | [6] | [7]

CCc1cc(C2=C(C(=O)O)N(c3ccccc3C(F)(F)F)S(=O)(=O)c3ccccc32)cc2c1OCO2
inactive: [3] | [4] | [5] | [6]
active: [2] 50 µM | [7] 50 µM

CC(C)c1cccc(C(C)C)c1NC(=O)NS(=O)(=O)c1cc(C(C)(C)O)co1
inactive: [2] | [3] | [4] | [5] | [6] | [7]

c1ccc2occc2c1
inactive: [2] | [3] | [4] | [5] | [6] | [7]

Cc1ccc(-c2cc(C(F)(F)F)nn2-c2ccc(S(N)(=O)=O)cc2)cc1
active: [2] 84.5 µM | [3] 76.7 µM | [7] 83.6 µM
inactive: [4] | [5] | [6]

OCC(O)CO
inactive: [2] | [3] | [4] | [5] | [6] | [7]

CN(C)CCCN1c2ccccc2Sc2ccc(Cl)cc21
inactive: [2] | [4]
active: [3] 12.5 µM | [5] 50 µM | [6] 50 µM | [7] 50 µM

CCOCCOCCO
inactive: [2] | [3] | [4] | [5] | [6] | [7]

COC(=O)[C@H]1[C@H]2C[C@@H]3c4[nH]c5cc(OC)ccc5c4CCN3C[C@H]2C[C@@H](OC(=O)c2cc(OC)c(OC)c(OC)c2)[C@@H]1OC
active: [3] 28.1 µM | [4] 14.9 µM | [7] 42.2 µM
inactive: [2] | [5] | [6]

CC(=O)OCC(COC(C)=O)OC(C)=O
inactive: [2] | [3] | [4] | [5] | [6] | [7]

CC(=O)OC1CC(C)OC(C)O1 (configuration not stated)
inactive: [2] | [3] | [4] | [5] | [6] | [7]
